Measured values: PubChem BioAssay AID504467 (National Center for Advancing Translational Sciences (NCATS), 2011)
Hit rate of the full screen: of about 330,000 compounds, about 7,700 (2.3%) were called active. Inconclusive results (about 26%) are left out. Calls follow the shape of the dose curve; as a rule, active = well fitted inhibition curve with a large enough effect; inconclusive = small, poorly fitted or top-dose-only effect, or effect the other way; inactive = flat fitted curve, though single readings scatter. The list comes from a sample in which actives are over-represented; it also holds similar structures and randomly drawn compounds.

assay: qHTS screen for small molecules that inhibit ELG1-dependent DNA repair in human embryonic kidney (HEK293T) cells expressing luciferase-tagged ELG1; details: HEK293T ELG1-luciferase reporter, luminescence, 16 h, DNA damage induced by 5-fluorouridine; series mostly up to 46.1 µM; activity change, negative = inhibition: at the top concentration; also: nearly all actives have a fitted effect of over 55% in size
Method in brief: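 Cells (2,000 per well) received 5-fluorouridine plus test compound or DMSO and were incubated 16 hr at 37 °C, 5% CO2. Luciferase activity was read by luminescence 30 min after ONE-Glo addition; signal suppression marked inhibition of damage-induced ELG1 function.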
% is scaled to controls: 0 for no effect and ±100 for the full control effect; potency is read from the fitted curve at half-maximal effect.

Row | Structure (SMILES) | activity change, negative = inhibition | Potency
1 | CCc1cccc(C)c1N1C(=O)CN(Cc2ccccc2)C1=S | -0.783% (inactive) | –
2 | COc1ccc(Nc2cc(=O)oc3ccccc23)cc1 | – | 4.61 µM (active)
3 | Cc1noc(C)c1C(=O)NCC1COc2ccccc2O1 (stereo not given) | 0.0743% (inactive) | –
4 | CC(C)CCn1cnc2c1c(=O)n(CC(=O)NC(N)=O)c(=O)n2Cc1ccccc1 | 0.175% (inactive) | –
5 | CN1C(=O)[C@H]2[C@@H](/C=C/c3ccccc3)N3C(=O)CN(Cc4ccc(-c5ccccc5)cc4)C(=O)[C@@]3(C)[C@H]2C1=O | -1.92% (inactive) | –
6 | CCOC(=O)CSc1nc2ccc(C)cc2n2cnnc12 | 6.26% (inactive) | –
7 | O=C(Nc1cccc(Cl)c1N1CCOCC1)c1cccnc1 | -3.8% (inactive) | –
8 | COc1ccc(CCNc2nc(C)cc(C)n2)cc1OC | -0.316% (inactive) | –
9 | Cc1cc(Br)ccc1NC(=O)c1sc2ncn(CC(=O)N3CCN(c4ccccn4)CC3)c(=O)c2c1C | -19.8% (inactive) | –
10 | CC(C)(C)c1ccc(C(=O)N2CCN(CCNC(=O)C(=O)Nc3ccc(F)cc3)CC2)cc1 | -5.49% (inactive) | –
11 | C=CCOC(=O)C1=C(C)NC(C)=C(C(=O)OCC=C)C1c1cccs1 | -9.34% (inactive) | –
12 | CCCn1c(CCNc2nc(-c3ccc(OC)cc3)cs2)nc2ccccc21 | -26% (inactive) | –
13 | CC(=O)N1c2ccc(S(=O)(=O)N3CCC(C(=O)N4CCN(c5ccccc5)CC4)CC3)cc2CC1C (stereo not given) | – | inactive
14 | O=C(N/N=C/c1ccc(O)c2ccccc12)c1cccnc1 | -3.64% (inactive) | –
15 | COc1ccc(-c2nnc(SCC(=O)NC3CCCCC3)o2)cc1OC | 1.19% (inactive) | –
16 | OCCCNc1nccc(-c2cc(Nc3cccc(Cl)c3)ncn2)n1 | – | 0.92 µM (active)
17 | CC1CCc2[nH]c3ccc(C(=O)N(C)CC(=O)Nc4cccc(F)c4)cc3c2C1 (stereo not given) | -15.3% (inactive) | –
18 | CN(CCc1ccccc1)C(=O)c1cccc(NC(=O)Cc2ccc([N+](=O)[O-])cc2)c1 | – | 13 µM (active)
19 | CCOC(=O)c1[nH]c2ccc(OC)cc2c1NC(=O)N1CCOCC1 | 12.1% (inactive) | –
20 | CCOc1ccc(C(=O)Nc2ccc(S(=O)(=O)Nc3cc(C)on3)cc2)cc1 | 8.23% (inactive) | –
21 | COc1ccccc1C(=O)NCCn1cc(SCC(=O)NCc2ccco2)c2ccccc21 | – | 25.9 µM (active)
22 | CCOc1ccc(N(C)Cc2cc(=O)oc3ccc(OC)cc23)cc1 | – | 16.4 µM (active)

Row | Structure (SMILES) | activity change, negative = inhibition | Potency
23 | Cc1ccc(Nc2nc(N3CCOCC3)nc(N3CCOCC3)n2)cc1Cl | – | 0.651 µM (active)
24 | COc1ccc(C(=O)NC2CC2)cc1OC1CCN(C/C=C/c2ccccc2)CC1 | -8.27% (inactive) | –
25 | Cc1cc(C(=O)OC(C)C(=O)Nc2cccc(S(=O)(=O)N3CCOCC3)c2)c(C)o1 (stereo not given) | -16.8% (inactive) | –
26 | Cc1ccc(OCC(O)CN2CCN(CC(O)COc3ccc(C)cc3Cl)CC2)c(Cl)c1 (stereo not given) | -1.07% (inactive) | –
27 | COc1ccc(C)cc1NC(=O)CSc1nnc2ccc(-c3ccccn3)nn12 | -10.6% (inactive) | –
28 | COc1cccc(OC)c1C(=O)NC(=S)NCc1ccco1 | 14% (inactive) | –
29 | COc1ccccc1C(CNC(=O)c1cccc(NS(=O)(=O)c2ccc(Br)cc2)c1)N(C)C (stereo not given) | -5.67% (inactive) | –
30 | O=C(c1ccccc1)c1ccc(OCC(O)CN2CCCC2)cc1 (stereo not given) | -15% (inactive) | –
31 | O=C(NCc1ccc(Cl)cc1)C1CCN(S(=O)(=O)c2cccs2)CC1 | 1.66% (inactive) | –
32 | Cc1cccc(N(C(=O)c2sc(C)nc2C)C(C(=O)NCC2CCCO2)c2ccccc2)c1 (stereo not given) | -6.84% (inactive) | –
33 | CC(C)CCn1c(=O)c2c(nc3n2CCCN3Cc2ccccc2)n(C)c1=O | -15.5% (inactive) | –
34 | CC(OC(=O)CNC(=O)c1ccco1)C(=O)Nc1ccc(Cl)cn1 (stereo not given) | 24.7% (inactive) | –
35 | Cc1ccc(Nc2nnc(SC(C)C(=O)NC3CC3)s2)cc1 (stereo not given) | -26% (inactive) | –
36 | CC1CCCCC1NC(=O)NC(=O)COC(=O)C1=NN(c2ccccc2)C(=O)CC1 (stereo not given) | 20.6% (inactive) | –
37 | O=C(c1cc(-c2ccc(Cl)s2)nc2ccccc12)N1CCOCC1 | -3.24% (inactive) | –
38 | COc1cccc(OC)c1C(=O)Nc1ccc(Cc2ccncc2)cc1 | -9.05% (inactive) | –
39 | c1ccc(-c2cc3c(NCC4COc5ccccc5O4)ncnc3s2)cc1 (stereo not given) | – | 20.6 µM (active)
40 | Cc1cc(C)c(NC(=O)CS(=O)CC(=O)Nc2cccnc2)c(C)c1 (stereo not given) | -1.59% (inactive) | –
41 | Cc1cccc(N(Cc2ccccc2)C(=O)c2cc(S(=O)(=O)N3CCOCC3)ccc2F)c1 | -24.2% (inactive) | –
42 | COc1cc(C(=O)Nc2oc(-c3ccccc3)c(-c3ccccc3)c2C#N)cc(OC)c1OC | – | 23.1 µM (active)
43 | COc1ccc(C(=O)NCC(=O)N/N=C/c2ccc([N+](=O)[O-])s2)cc1OC | – | 8.2 µM (active)
44 | N#Cc1ccc(Oc2cc(C(F)(F)F)nc(-c3ccccn3)n2)cc1 | -1.14% (inactive) | –

Row | Structure (SMILES) | activity change, negative = inhibition | Potency
45 | O=c1c2[nH]c3ccc(Cl)cc3c2ncn1Cc1ccccn1 | 3.64% (inactive) | –
46 | COc1cc(C(=O)NCc2nnc(SCC(=O)c3ccc(Cl)cc3)o2)cc(OC)c1OC | 7.16% (inactive) | –
47 | CCN(CC)CCN1C(=O)C2C(C(=O)Nc3ccc(Br)cc3)C3C=CC2(O3)C1C(=O)NC1CCCCC1 (stereo not given) | 24.9% (inactive) | –
48 | CN(C)S(=O)(=O)c1ccc(C(=O)NCC(C)(C)N2CCOCC2)cc1 | -0.438% (inactive) | –
49 | COc1ccc2c(c1)C(NS(=O)(=O)OCC(Cl)(Cl)Cl)CCC2 (stereo not given) | 28.9% (inactive) | –
50 | CCOc1ccc(OCC)c(NC(=O)CN(C)S(=O)(=O)c2cccc3nsnc23)c1 | – | 16.4 µM (active)
51 | COc1ccc2nc3n(c(=O)c2c1)-c1cc(C)ccc1C(=O)NC3Cc1ccc(O)cc1 (stereo not given) | -0.966% (inactive) | –
52 | CC1CCCCC1NC(=O)Cn1cnc2c1c(=O)n(C)c(=O)n2C (stereo not given) | 9.25% (inactive) | –
53 | CCOC(=O)N1CCN(C(=O)c2cn(C)c3ccc(S(=O)(=O)N(CC)CC)cc3c2=O)CC1 | 0.556% (inactive) | –
54 | O=C(COC(=O)c1c2c(nc3ccccc13)/C(=C\c1cccs1)CCC2)Nc1ccccc1Cl | – | 16.4 µM (active)
55 | CCOC(=O)C1CCCN(C(=O)CSc2nnc3nc(C)cc(C)n23)C1 (stereo not given) | 2.07% (inactive) | –
56 | COc1ccc(C2=NN(C(=O)CSc3nc(=O)n4ccc(C)cc4n3)C(c3ccc(C)cc3)C2)cc1 (stereo not given) | -11.2% (inactive) | –
57 | Cc1cccc(-c2nc(Nc3ccc(O)cc3)c3ccccc3n2)c1 | – | 20.6 µM (active)
58 | COc1cccc(/C=N/Nc2ncc(C(F)(F)F)cc2Cl)c1O | 15.3% (inactive) | –
59 | COc1cc(C(=S)NCc2ccccc2)cc(Br)c1O | -1.45% (inactive) | –
60 | CCCn1c(C2CCCN2c2nc(-c3ccc(C)cc3)cs2)nc2cc(Cl)c(N3CCCCC3)cc21 (stereo not given) | -1.63% (inactive) | –
61 | Fc1ccc2[nH]c3c(N4CCN(Cc5ccc6c(c5)OCO6)CC4)ncnc3c2c1 | – | 13 µM (active)
62 | Cc1cc(N2CCCC2)ccc1NC(=O)COc1ccc(Cl)cc1 | -10.8% (inactive) | –
63 | O=C(CCNC(=O)c1ccccc1Cl)NN=Cc1ccco1 | 2.44% (inactive) | –
64 | CC(Oc1cc2oc(=O)c3c(c2cc1Cl)CCCC3)C(=O)NCc1ccncc1 (stereo not given) | -16.7% (inactive) | –
65 | Cc1ccc(-c2c[n+](CC(=O)Nc3ccccc3)c3n2CCC3)cc1 | -7.46% (inactive) | –
